Measurements from PubChem BioAssay (NCI).
This is part of a sample that, as a whole, favours compounds with a hit. Of some 83,000 tested, about 20% had one in any assay.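 Each cell line was grown in a 96-well plate and treated with one concentration of compound for 48 hours. Values below 10 were considered active.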 A number with no mark means an inactive call. Activity calls are given as the source filed them.

How the values were obtained:
Experiment in all cases: NCI-60 one-dose screen, 48 h (100 = growth as untreated, 0 = no growth, -100 = all killed)
Settings in all cases: 10 µM unless noted
RPMI-8226 leukemia = test system: RPMI-8226 leukemia
OVCAR-8 ovarian = test system: OVCAR-8 ovarian
OVCAR-5 ovarian = test system: OVCAR-5 ovarian
OVCAR-4 ovarian = test system: OVCAR-4 ovarian
SK-OV-3 ovarian = test system: SK-OV-3 ovarian
IGROV1 ovarian = test system: IGROV1 ovarian
OVCAR-3 ovarian = test system: OVCAR-3 ovarian
HS 578T breast = test system: HS 578T breast
NCI/ADR-RES ovarian = test system: NCI/ADR-RES ovarian
T-47D breast = test system: T-47D breast
BT-549 breast = test system: BT-549 breast
MDA-MB-435 melanoma = test system: MDA-MB-435 melanoma
SW-620 colon = test system: SW-620 colon
MCF7 breast = test system: MCF7 breast
HCT-116 colon = test system: HCT-116 colon
HCC-2998 colon = test system: HCC-2998 colon
KM12 colon = test system: KM12 colon

| SMILES | growth (RPMI-8226 leukemia) | growth (OVCAR-8 ovarian) | growth (OVCAR-5 ovarian) | growth (OVCAR-4 ovarian) | growth (SK-OV-3 ovarian) [%] | growth (IGROV1 ovarian) | growth (OVCAR-3 ovarian) | growth (HS 578T breast) | growth (NCI/ADR-RES ovarian) | growth (T-47D breast) | growth (BT-549 breast) | growth (MDA-MB-435 melanoma) | growth (SW-620 colon) | growth (MCF7 breast) | growth (HCT-116 colon) | growth (HCC-2998 colon) | growth (KM12 colon) |
| --- | --- | --- | --- | --- | --- | --- | --- | --- | --- | --- | --- | --- | --- | --- | --- | --- | --- |
| Cc1cc(O)c(C2=NN(c3ccc(S(N)(=O)=O)cc3)C(c3ccccc3Cl)C2)cc1Cl (centres undefined) | 11% | -14.5% (active) | 18.1% | 34.3% | 44.5 | 12.2% | -13.1% (active) | -4.47% (active) | -11% (active) | 18.3% | 104% | 8.16% (active) | -27.4% (active) | 0.899% (active) | -90.4% (active) | -39.4% (active) | -37% (active) |
| NC(=S)N/N=C/Cc1ccccc1 | 88.3% | 84.3% | 120% | 65.5% | 111 | 79% | 109% | 103% | 83.7% | 49.3% | 119% | 124% | 102% | 21.5% | 6.31% (active) | 113% | 107% |
| COc1ccc(/C=N\NC(=O)c2cc(-c3ccc(Br)cc3)n(-c3ccc(S(N)(=O)=O)cc3)n2)cc1 | 61.1% | 72% | 82.5% | 57.6% | 74.1 | 46.2% | 21.2% | 22.4% | 31.4% | 30.9% | 76.1% | -43.8% (active) | 36.9% | 18.3% | 28.4% | 66% | 30.8% |
| COc1c(CCC[P+](c2ccccc2)(c2ccccc2)c2ccccc2)cc2c(c1OC)OCO2 | 8.37% (active) | 8.63% (active) | 30.4% | 6.3% (active) | 14.1 | 21.2% | 7.21% (active) | 11.7% | 103% | 2.54% (active) | 11.5% | 2.57% (active) | 13.1% | 2.19% (active) | 5.97% (active) | 24.1% | 4.98% (active) |
| COc1cccc(-c2nc3sccn3c2-c2ccnc(NCCNS(=O)(=O)c3ccc(C(F)(F)F)cc3)c2)c1 | 3.52% (active) | 27.1% | 88% | 16.3% | 40.5 | 45.2% | 40.7% | 30.5% | 19.9% | 5.15% (active) | 10.4% | 33.6% | 64.9% | 19.5% | 27.9% | 70% | 26.4% |
| Cc1c(Cl)cc(-n2c(=O)c3ccccc3c3ccccc3c2=O)cc1Cl | 91.8% | 105% | 101% | 104% | 98.4 | 86.7% | 127% | 99.3% | 102% | 93.9% | 89.8% | 104% | 109% | 98% | 101% | 95.5% | 111% |
| NC[C@H](O)c1ccc(O)c(O)c1 | 104% | 96.3% | 84.4% | 123% | 102 | 118% | 108% | 113% | 92.1% | 110% | 88.7% | 109% | 105% | 110% | 95.6% | 102% | 103% |
| COc1ccc(Nc2nnc(SCc3ccccc3F)s2)cc1 | 71.6% | 100% | 92.8% | 99.4% | 90.9 | 8.8% (active) | 111% | 98% | 99.1% | 85.8% | 118% | 99% | 109% | 90.6% | 103% | 106% | 94.6% |
| Nc1n[nH]c(-c2cc(Cl)ccc2O)c1-c1ccccc1 | 91.1% | 91% | 67.4% | 86.3% | 96.7 | 96% | 107% | 85.3% | 79.3% | 85.3% | 112% | 93.6% | 102% | 92.7% | 85.1% | 86.5% | 64.2% |
| COc1cc2nc(Cl)nc(Nc3ccc(S(=O)(=O)Nc4nccs4)cc3)c2cc1OC | 107% | 97.3% | 111% | 103% | 101 | 107% | 116% | 99.5% | 104% | 94.3% | 95.1% | 106% | 105% | 103% | 95% | 72.9% | 112% |
| CC(=O)OC[C@H]1OC(Sc2sc(C(=O)c3ccc(Br)cc3)c(N)c2-c2nc3ccccc3s2)[C@H](OC(C)=O)[C@@H](OC(C)=O)[C@@H]1OC(C)=O (some centres undefined) | 43% | 46.1% | 65.7% | 12.9% | 96.6 | 45.6% | 76.2% | 43% | 57.9% | 73.7% | 80.7% | 80.7% | 54% | 62.7% | 18.7% | 75.9% | 78.3% |
| O=C(/C=C/c1c(Cl)nc2sccn12)c1nccs1 | 83.7% | 93.9% | 73.2% | 109% | 89.8 | 101% | 90.9% | 65.5% | 99.3% | 87.5% | 109% | 91.9% | 77.8% | 76.2% | 81.1% | 102% | 89.7% |
| COc1cccc(/C=C/C(=O)c2c(C)nc3ccccc3c2/C=C/c2ccc(C)cc2)c1OC | 8.55% (active) | 49.6% | 67.5% | 56.6% | 84.8 | 36.4% | 52.4% | 68.3% | 40.6% | 29.1% | 69.1% | 55.5% | 31% | 13.8% | 8.38% (active) | 36.4% | 65.6% |
| O=c1cc(-c2ccc(Cl)cc2)[nH]c2ccccc12 | 71.5% | 102% | 91.7% | 92.1% | 90.4 | 81.7% | 81.7% | 106% | 62.2% | 87.2% | 101% | 5.74% (active) | 56.9% | 49.9% | 73.2% | 76.7% | 43.7% |
| Cc1ccc(/C=C/c2c(C(=O)/C=C/c3ccc(Cl)cc3)c(C)nc3ccccc23)cc1 | -31.7% (active) | 13% | -33.4% (active) | 6.64% (active) | 55.1 | 1.39% (active) | -46.2% (active) | -5.28% (active) | -21.6% (active) | 1.89% (active) | -10.4% (active) | -47.5% (active) | -33.1% (active) | 12.8% | -59.6% (active) | -82.1% (active) | -24.9% (active) |
| COc1ccc(C2=NN(C(=O)c3cc(OC)c(OC)c(OC)c3)C(c3ccc(Cl)cc3)C2)cc1OC (centres undefined) | -18.4% (active) | 34.4% | 41.4% | 52% | 25.8 | 36.7% | -35.2% (active) | 0.152% (active) | -36.3% (active) | 24.6% | 49.9% | -43.3% (active) | 30.1% | 18.7% | 10.6% | -62.4% (active) | 15.9% |
| Cc1cc(/C=C\c2ccc3ccccc3[n+]2C)c(O)c2ncccc12 | 14% | 6.2% (active) | 23.9% | 7.86% (active) | 20.9 | -1.34% (active) | 25.8% | 32.9% | 32.4% | 18% | -19.4% (active) | 6.21% (active) | 15.1% | 5.19% (active) | -8.95% (active) | -3.25% (active) | 13.7% |
